Results as given in PubChem BioAssay (EPA / NIEHS).
The source made the active and inactive calls. How the source made its calls: active means hit-call score of the fitted dose curve at least 0.9, where 1 is the maximum; inactive means score below 0.9.

Read-out: Cytochrome P450 7A1 (Homo sapiens) (UniProt P22680)
Assay: LTEA_HepaRG_CYP7A1: Life Technologies and Expression Analysis (LTEA) Assay for Cytochrome P450 7A1 (CYP7A1) using HepaRG (AID 2283496)
Conditions: mRNA level, 48 h; actives raise or lower the signal
Description: LTEA_HepaRG is a cell based, multiplexed-readout assay that uses HepaRG, a human liver cell line, with measurements taken at 48 hours after chemical dosing on a 96-well plate.LTEA_HepaRG_CYP7A1 is one of 102 assay component(s) measured in the LTEA HepaRG cell culture assay. It is a marker of NR mediated metabolism.Data from the assay component LTEA_HepaRG_CYP7A1 was analyzed into 1 endpoint. This assay endpoint, LTEA_HepaRG_CYP7A1, was analyzed with bidirectional fitting relative to DMSO as the negative control and baseline of activity. Using a type of inducible reporter, measures of mRNA induction for gain or loss-of-signal activity can be used to understand regulation of transcription factor activity. To generalize the intended target to other relatable targets, this assay endpoint is annotated to the cyp intended target family, where the subfamily is xenobiotic metabolism.
A total of 1060 chemcials from the ToxCast library were tested in eight-point concentration-response experiments. Cell culture and cytotoxicity assays were conducted at Thermo Fisher Scientific's Custom Services facility (Madison, WI). A single lot of human HepaRG cells (Thermo Fisher Scientific, Frederick, MD) was used for the cell culture experiments. 96-well format collagen type I coated plates of human HepaRG cells were prepared using established methods. Briefly, cryopreserved HepaRG cells were thawed, plated at a density of approximately 100,000 cells/well in HepaRG Thaw, Plate, and General Purpose media (HPRG770, Thermo Fisher Scientific), and incubated for 48 hours. 0.5% DMSO was selected as vehicle control to balance the requisite need of DMSO in HepaRG cultures to maintain differentiation (for example, baseline metabolism, proportions of hepatocytes vs. cholangiocytes), while enabling further hepatic receptor pathway activation (for example, PXR and CAR) in response to chemical exposure. 48 hours after plating, the culture medium was replaced with HepaRG Serum-Free Incudtion Media. Cells were exposed to each test chemical in duplicate and maintained in CO2 incubators for another 48 hours. Chemical plates were thawed to room temperature and 200x concentrations of treatment groups were prepared. 8-point conentration-reponse curves were made with the highest exposure at 100 uM, followed by half-log dilutions, all in 0.5% DMSO. Each test plate contained variouse controls, induction positive controls (1mM phenobarbital), cytotoxicity positive controls ([…] aflatoxin B1), vehicle controls (0.5% DMSO), and total lysis controls (0.5% DMSO). Cell morphology images were taken using an Essen IncuCyte FLR automated microscope, with six 96-well plates imaged in about 24 minutes. Images were captured and exported and JPEG files. Spent culture media was transfered to black-well plates for the LDH assay, and remaining media was sorted at -80 C for later use. Cells were treated with RLT buffer and frozen until shipped for gene expression analysis. Total RNA was isolated from the cell suspension in 75 uL of Buffer RLT (Qiagen, Germantown, MD 20874) by Quintiles/Expression Analysis (Durham, NC) using a custom isolation procedure. Total RNA from each plate well was transferred to a preamplification plate. Fluidigm's 96.96 Dynamic ArrayTM (Fluidigm, Amsterdam, the Netherlands) technology was used for gene expression analyses by quantitative reverse transcription polymerase chain reaction (qRT-PCR, performed by Quintiles/Expression Analysis, Durham, NC)89. Standard TaqManTM Assays (Applied Biosystems/ThermoFisher Scientific, Foster City, CA) were used to assess the expression of 93 genes selected based on their selectivity and sensitivity to important hepatic receptors known to be modulated by environmental chemicals; importance in human hepatocyte functionality; and hepatotoxicity. […]

SMILES	outcome	AC50
O=C1O[C@H]([C@H](O)CO)C(O)=C1O	inactive	
CC(C)(O)c1ccc(CNC(=O)c2cccnc2Oc2ccc(F)cc2)cc1	inactive	
O=C1CCCCC1	inactive	
CC(=O)OC1CC(C)OC(C)O1 (stereo not given)	inactive	
Cc1cc(Cc2ccc(N)c(C)c2)ccc1N		5.09 µM (active)
NCCOCCOCCN	inactive	
Cc1cn([C@H]2C=C[C@@H](CO)O2)c(=O)[nH]c1=O	inactive	
S=c1[nH]c2ccccc2s1	inactive	
O=Cc1ccccc1C=O	inactive	
CC1=C(C)S(=O)(=O)CCS1(=O)=O		92.6 µM (active)
CCCCCCCCCC[N+](C)(C)[O-]	inactive	
CC1(C)C(=O)NC(=O)N1CO	inactive	
c1ccc2occc2c1	inactive	
O=C(O)CC(O)(CC(=O)O)C(=O)O	inactive	
C=CCCCCCCCCCCCC	inactive	
CN(C)CCCN1c2ccccc2Sc2ccc(Cl)cc21		81.3 µM (active)
COC(=O)CCCC(=O)OC	inactive	
Cc1cc(SC2=C(O)C[C@@](CCc3ccc(N)cc3)(C(C)C)OC2=O)c(C(C)(C)C)cc1CO		16.1 µM (active)
CC(=O)CC(c1ccccc1)c1c(O)c2ccccc2oc1=O (stereo not given)	inactive	
CSc1ccc(Oc2ccc(S(N)(=O)=O)cc2CN(C)C)cc1C	inactive	

SMILES	outcome	AC50
CC(C)c1cccc(C(C)C)c1	inactive	
N[C@@H](Cc1c[nH]c2ccccc12)C(=O)O	inactive	
CO[C@@H]1COCC[C@@H]1N[C@@H]1CC[C@@](C(=O)N2CCc3ncc(C(F)(F)F)cc3C2)(C(C)C)C1	inactive	
O=C1c2c(O)cccc2Cc2cccc(O)c21	inactive	
COc1ccc(OC(F)(F)F)cc1CN[C@H]1CCCN[C@H]1c1ccccc1	inactive	
O=C(O)c1cccnc1	inactive	
CCCCCCCC(=O)OC	inactive	
COc1ccc(C(=O)Nc2nc3ccccc3c(NCc3ccccc3)c2C#N)cc1		17.8 µM (active)
Nc1nc(=S)c2[nH]cnc2[nH]1		10.2 µM (active)
CC(=O)OCC(COC(C)=O)OC(C)=O	inactive	
CCCCC(CC)COP(=O)(OCC(CC)CCCC)OCC(CC)CCCC (stereo not given)	inactive	
O=NO	inactive	
CN(C)CCCN(C)CCCN(C)C	inactive	
O=C(O)c1[nH]n(-c2ccc(S(=O)(=O)O)cc2)c(=O)c1N=Nc1ccc(S(=O)(=O)O)cc1	inactive	
NC(=Nc1ccccc1)Nc1ccccc1	inactive	
CC(=O)S[C@H](C(=O)N[C@H]1Cc2ccccc2[C@H]2CCC[C@@H](C(=O)O)N2C1=O)C(C)C	inactive	
CC(N)=O	inactive	
CCCCCCC(CCCCCCCCCCC(=O)OCC(COC(C)=O)OC(C)=O)OC(C)=O (stereo not given)	inactive	
O=C(N[C@@H](c1ccccc1)[C@@H]1CCCCN1)c1cccc(C(F)(F)F)c1Cl		21.3 µM (active)
CCCC[C@H]1CN(CC2CCOCC2)C(=O)OC12CCN(C1(C)CCN(C(=O)c3c(C)ncnc3C)CC1)CC2	inactive	
